From the supplement of paper PMC10849652
The full data set covers some 8,800 targets. This sample favours those with a hit. About 0.5% of all pairs of compound and target were hits.

How the values were obtained:
Assay in all cases: log2 fold change, soluble protein after heating vs DMSO (PISA); higher = thermal stabilisation; K562 lysate, 10 uM; active = over 0.2 and 3.5 SD of the protein, either way, in both replicates (recomputed)
alvocidib = compound: CN1CC[C@H](c2c(O)cc(O)c3c(=O)cc(-c4ccccc4Cl)oc23)[C@H](O)C1 [alvocidib]
Method in brief: (§1)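 A 30 min treatment with 10 μM compound was applied to crude K562 extract at 1 mg/mL protein in PBS pH 7.4 with 1 mM MgCl2. Heating for 3 min spanned 48°C-58°C, after which aliquots were pooled, adjusted to 0.5% NP-40 at 4°C and spun at 21,000xg for 90 min. TMTpro 16plex LC-MS/MS of the supernatant, with channel sums equalised, gave values recorded as log-two fold change in thermal stability against solvent controls, from duplicates.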

Tubastatin A = compound: CN1CCc2c(c3ccccc3n2Cc2ccc(C(=O)NO)cc2)C1 [Tubastatin A]
Method in brief: as §1

[1] = compound: CNC(=O)C1=CC=CC=C1NC2=NC(=NC=C2Cl)NC3=C(C=C(C=C3)N4CCOCC4)OC
Method in brief: as §1

defactinib = compound: CNC(=O)c1ccc(Nc2ncc(C(F)(F)F)c(NCc3nccnc3N(C)S(C)(=O)=O)n2)cc1 [defactinib]
Method in brief: as §1

[2] = compound: CNc1nc(-c2ccc3c(N)n[nH]c3c2)cc(N2C[C@@H](C(=O)NC3CCCCC3)CC[C@H]2C)n1
Method in brief: as §1

encorafenib = compound: COC(=O)N[C@@H](C)CNc1nccc(-c2cn(C(C)C)nc2-c2cc(Cl)cc(NS(C)(=O)=O)c2F)n1 [encorafenib]
Method in brief: as §1

[3] = compound: COC(=O)[C@H](CCSC)NC(=O)C1=C(C=C(C=C1)NC[C@H](CS)N)C2=CC=CC=C2
Method in brief: as §1

alisertib = compound: COc1cc(Nc2ncc3c(n2)-c2ccc(Cl)cc2C(c2c(F)cccc2OC)=NC3)ccc1C(=O)O [alisertib]
Method in brief: as §1

[4] = compound: COc1cc2nc(-c3cc(F)ccc3O)nc(N[C@@H]3CNC[C@H]3C(C)(C)O)c2cc1OC
Method in brief: as §1

gefitinib = compound: COc1cc2ncnc(Nc3ccc(F)c(Cl)c3)c2cc1OCCCN1CCOCC1 [gefitinib]
Method in brief: as §1

lapatinib = compound: CS(=O)(=O)CCNCc1ccc(-c2ccc3ncnc(Nc4ccc(OCc5cccc(F)c5)c(Cl)c4)c3c2)o1 [lapatinib]
Method in brief: as §1

pictilisib = compound: CS(=O)(=O)N1CCN(Cc2cc3nc(-c4cccc5[nH]ncc45)nc(N4CCOCC4)c3s2)CC1 [pictilisib]
Method in brief: as §1

crizotinib = compound: C[C@@H](Oc1cc(-c2cnn(C3CCNCC3)c2)cnc1N)c1c(Cl)ccc(F)c1Cl [crizotinib]
Method in brief: as §1

[5] = compound: C[C@H](C1=CC=C(C=C1)C(=O)NC2=C3C=CNC3=NC=C2)N
Method in brief: as §1

duvelisib = compound: C[C@H](Nc1ncnc2nc[nH]c12)c1cc2cccc(Cl)c2c(=O)n1-c1ccccc1 [duvelisib]
Method in brief: as §1

gandotinib = compound: Cc1cc(Nc2cc(CN3CCOCC3)c3nc(C)c(Cc4ccc(Cl)cc4F)n3n2)n[nH]1 [gandotinib]
Method in brief: as §1

tozasertib = compound: Cc1cc(Nc2cc(N3CCN(C)CC3)nc(Sc3ccc(NC(=O)C4CC4)cc3)n2)n[nH]1 [tozasertib]
Method in brief: as §1

doramapimod = compound: Cc1ccc(-n2nc(C(C)(C)C)cc2NC(=O)Nc2ccc(OCCN3CCOCC3)c3ccccc23)cc1 [doramapimod]
Method in brief: as §1

bafetinib = compound: Cc1ccc(NC(=O)c2ccc(CN3CC[C@H](N(C)C)C3)c(C(F)(F)F)c2)cc1Nc1nccc(-c2cncnc2)n1 [bafetinib]
Method in brief: as §1

[6] = compound: Cc1cccc(CC(=O)N2CCc3c2ccc(-c2cn(C)c4ncnc(N)c24)c3F)n1
Method in brief: as §1

Measured: log2 fold change

EXTL2 (UniProt Q9UBQ6)
inactive: alvocidib -0.016 | Tubastatin A 0 | [1] 0.009 | defactinib 0.037 | [2] 0.104 | encorafenib 0.168 | [3] -0.048 | alisertib -0.021 | [4] -0.005 | gefitinib -0.111 | lapatinib -0.071 | pictilisib -0.282 | crizotinib 0.032 | [5] -0.138 | duvelisib -0.001 | gandotinib 0.106 | tozasertib 0.028 | doramapimod 0.058 | bafetinib -0.02 | [6] -0.006

ERAL1 (UniProt O75616)
inactive: alvocidib 0.005 | Tubastatin A -0.151 | [1] -0.03 | defactinib 0.027 | [2] -0.015 | encorafenib -0.018 | [3] 0.058 | alisertib -0.008 | [4] 0.016 | gefitinib 0.02 | lapatinib 0.075 | pictilisib -0.025 | crizotinib -0.035 | [5] -0.152 | duvelisib 0.014 | tozasertib 0.041 | doramapimod 0.006 | bafetinib -0.079 | [6] 0.03
active: gandotinib 0.321

EIF2B5 (UniProt Q13144)
UniProt Q13144, sequence (Q13144 whole entry, looked up): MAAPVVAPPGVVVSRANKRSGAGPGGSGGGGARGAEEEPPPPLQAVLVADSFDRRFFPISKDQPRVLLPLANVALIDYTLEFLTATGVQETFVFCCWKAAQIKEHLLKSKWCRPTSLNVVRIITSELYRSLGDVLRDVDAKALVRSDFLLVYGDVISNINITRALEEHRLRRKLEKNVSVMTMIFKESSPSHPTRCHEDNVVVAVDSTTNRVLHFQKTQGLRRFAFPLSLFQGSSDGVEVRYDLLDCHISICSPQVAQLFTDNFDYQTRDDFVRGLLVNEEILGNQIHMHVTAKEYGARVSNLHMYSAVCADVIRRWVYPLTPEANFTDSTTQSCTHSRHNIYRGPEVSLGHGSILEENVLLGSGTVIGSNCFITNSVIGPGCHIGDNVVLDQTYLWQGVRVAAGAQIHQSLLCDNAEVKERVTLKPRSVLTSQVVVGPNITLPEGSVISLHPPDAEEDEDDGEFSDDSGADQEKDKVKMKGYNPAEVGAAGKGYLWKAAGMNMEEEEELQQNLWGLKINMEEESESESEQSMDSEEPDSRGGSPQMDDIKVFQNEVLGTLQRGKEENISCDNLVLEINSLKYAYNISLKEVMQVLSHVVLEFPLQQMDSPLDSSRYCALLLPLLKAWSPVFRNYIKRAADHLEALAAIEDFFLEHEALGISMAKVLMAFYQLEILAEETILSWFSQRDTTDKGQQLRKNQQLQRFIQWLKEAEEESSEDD
inactive: alvocidib 0.03 | Tubastatin A -0.06 | [1] 0.04 | defactinib 0.022 | [2] 0.023 | encorafenib -0.009 | [3] 0.046 | alisertib -0.004 | [4] 0.005 | gefitinib -0.016 | lapatinib -0.01 | pictilisib -0.012 | crizotinib -0.009 | [5] -0.005 | duvelisib 0.001 | gandotinib -0.119 | tozasertib -0.019 | doramapimod 0.003 | bafetinib -0.033 | [6] 0.006

EEF1A1, A0A087WVQ9
inactive: alvocidib -0.005 | Tubastatin A -0.102 | [1] 0.042 | defactinib 0.062 | [2] 0.071 | encorafenib 0.011 | [3] 0.115 | alisertib -0.073 | [4] 0.026 | gefitinib -0.054 | lapatinib 0.028 | pictilisib -0.038 | crizotinib -0.02 | [5] 0.07 | duvelisib -0.021 | gandotinib 0.017 | tozasertib -0.08 | doramapimod -0.069 | bafetinib 0.068 | [6] -0.129

FIGNL1 (UniProt Q6PIW4)
inactive: alvocidib -0.018 | Tubastatin A -0.189 | [1] 0.014 | defactinib 0.05 | [2] -0.018 | encorafenib 0.041 | [3] 0.069 | alisertib -0.003 | [4] 0.005 | gefitinib 0.01 | lapatinib 0 | pictilisib -0.03 | crizotinib -0.078 | [5] -0.035 | duvelisib 0.002 | gandotinib -0.071 | tozasertib 0.003 | doramapimod -0.018 | bafetinib -0.024 | [6] 0.007

EAPP (UniProt Q56P03)
UniProt Q56P03, sequence (Q56P03 whole entry, looked up): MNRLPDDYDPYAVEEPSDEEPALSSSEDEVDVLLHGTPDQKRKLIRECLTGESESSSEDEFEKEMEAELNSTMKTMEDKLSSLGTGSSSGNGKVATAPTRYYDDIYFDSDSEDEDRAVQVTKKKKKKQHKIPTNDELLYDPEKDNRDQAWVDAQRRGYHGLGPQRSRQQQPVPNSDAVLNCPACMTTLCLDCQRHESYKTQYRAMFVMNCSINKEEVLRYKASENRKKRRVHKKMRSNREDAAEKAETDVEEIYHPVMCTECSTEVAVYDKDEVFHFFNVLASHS
inactive: alvocidib 0.048 | Tubastatin A -0.025 | [1] 0.078 | defactinib -0.017 | [2] 0.107 | encorafenib -0.014 | [3] -0.053 | alisertib -0.042 | [4] 0.017 | gefitinib -0.03 | lapatinib -0.033 | pictilisib 0.058 | crizotinib 0 | [5] 0.03 | duvelisib 0.03 | gandotinib -0.157 | tozasertib -0.09 | doramapimod -0.058 | bafetinib 0.109 | [6] 0.128

EXOC5 (UniProt O00471)
UniProt O00471, sequence (O00471 whole entry, looked up): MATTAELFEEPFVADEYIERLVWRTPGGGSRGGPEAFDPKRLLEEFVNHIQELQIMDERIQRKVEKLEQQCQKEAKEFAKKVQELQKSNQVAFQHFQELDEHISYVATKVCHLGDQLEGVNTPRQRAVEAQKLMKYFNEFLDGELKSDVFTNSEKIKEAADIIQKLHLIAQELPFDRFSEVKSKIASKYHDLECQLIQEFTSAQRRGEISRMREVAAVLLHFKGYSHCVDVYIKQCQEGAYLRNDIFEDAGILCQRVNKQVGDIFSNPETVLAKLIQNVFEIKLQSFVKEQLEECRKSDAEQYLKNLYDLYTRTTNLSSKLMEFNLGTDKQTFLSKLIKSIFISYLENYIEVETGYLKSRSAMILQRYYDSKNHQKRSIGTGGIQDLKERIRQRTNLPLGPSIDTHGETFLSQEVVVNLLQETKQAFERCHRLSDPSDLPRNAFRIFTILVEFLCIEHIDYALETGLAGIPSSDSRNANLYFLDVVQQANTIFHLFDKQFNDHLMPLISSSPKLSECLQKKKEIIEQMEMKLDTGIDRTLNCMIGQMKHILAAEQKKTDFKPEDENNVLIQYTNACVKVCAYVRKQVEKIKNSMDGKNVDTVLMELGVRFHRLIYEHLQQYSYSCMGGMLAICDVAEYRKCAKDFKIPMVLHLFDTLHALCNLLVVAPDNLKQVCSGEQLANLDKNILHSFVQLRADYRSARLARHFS
inactive: alvocidib 0.004 | Tubastatin A -0.064 | [1] -0.011 | defactinib 0.007 | [2] -0.07 | encorafenib 0.029 | [3] -0.102 | alisertib 0.029 | [4] -0.025 | gefitinib 0.002 | lapatinib -0.012 | pictilisib 0.017 | crizotinib -0.067 | [5] 0.055 | duvelisib -0.027 | gandotinib -0.202 | tozasertib 0.025 | doramapimod 0.027 | bafetinib -0.033 | [6] 0.003

EXOC6 (UniProt Q8TAG9)
inactive: alvocidib -0.014 | Tubastatin A -0.092 | [1] 0.013 | defactinib 0.008 | [2] -0.017 | encorafenib 0.015 | [3] 0.039 | alisertib 0.007 | [4] 0.016 | gefitinib 0.003 | lapatinib -0.017 | pictilisib -0.04 | crizotinib -0.121 | [5] -0.013 | duvelisib 0 | gandotinib -0.166 | tozasertib 0.029 | doramapimod 0.004 | bafetinib -0.059 | [6] 0.033

EDARADD (UniProt Q8WWZ3)
UniProt Q8WWZ3, sequence (Q8WWZ3 whole entry, looked up): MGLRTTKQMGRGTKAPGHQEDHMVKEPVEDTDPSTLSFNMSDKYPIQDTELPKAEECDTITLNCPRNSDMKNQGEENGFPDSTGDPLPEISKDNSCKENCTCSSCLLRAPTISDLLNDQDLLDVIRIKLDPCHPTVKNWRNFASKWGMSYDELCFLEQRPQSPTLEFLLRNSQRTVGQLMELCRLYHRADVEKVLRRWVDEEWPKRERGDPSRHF
inactive: alvocidib -0.015 | Tubastatin A -0.003 | [1] 0.019 | defactinib 0.009 | [2] -0.068 | encorafenib 0.013 | [3] -0.072 | alisertib -0.075 | [4] 0.027 | gefitinib 0.043 | lapatinib -0.037 | pictilisib -0.122 | crizotinib 0.027 | [5] -0.049 | duvelisib 0.015 | gandotinib 0.074 | tozasertib 0.082 | doramapimod 0.086 | bafetinib 0 | [6] -0.027

GCLM (UniProt P48507)
UniProt P48507, sequence (P48507 whole entry, looked up): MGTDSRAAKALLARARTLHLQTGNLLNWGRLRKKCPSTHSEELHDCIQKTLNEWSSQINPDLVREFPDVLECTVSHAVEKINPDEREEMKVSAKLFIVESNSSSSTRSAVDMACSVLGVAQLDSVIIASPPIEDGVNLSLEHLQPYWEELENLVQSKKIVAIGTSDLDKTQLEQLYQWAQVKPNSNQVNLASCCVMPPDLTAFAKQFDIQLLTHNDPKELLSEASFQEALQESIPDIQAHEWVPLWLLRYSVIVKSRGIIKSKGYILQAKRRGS
inactive: alvocidib 0.028 | Tubastatin A -0.049 | [1] 0.003 | defactinib 0.003 | [2] -0.038 | encorafenib -0.003 | [3] -0.004 | alisertib 0.05 | [4] 0.002 | gefitinib -0.023 | lapatinib -0.006 | pictilisib -0.013 | crizotinib 0.018 | [5] -0.009 | duvelisib 0.016 | gandotinib -0.004 | tozasertib -0.017 | doramapimod 0.001 | bafetinib 0.003 | [6] -0.03

EDC4 (UniProt Q6P2E9)
inactive: alvocidib -0.012 | Tubastatin A -0.14 | [1] 0.015 | defactinib -0.008 | [2] -0.034 | encorafenib 0.009 | [3] -0.116 | alisertib 0.021 | [4] 0.021 | gefitinib -0.017 | lapatinib -0.025 | pictilisib -0.029 | crizotinib -0.01 | [5] -0.044 | duvelisib 0.016 | gandotinib -0.027 | tozasertib -0.016 | doramapimod -0.014 | bafetinib -0.043 | [6] 0.049

GCN1 (UniProt Q92616)
UniProt Q92616, sequence (Q92616 whole entry, looked up): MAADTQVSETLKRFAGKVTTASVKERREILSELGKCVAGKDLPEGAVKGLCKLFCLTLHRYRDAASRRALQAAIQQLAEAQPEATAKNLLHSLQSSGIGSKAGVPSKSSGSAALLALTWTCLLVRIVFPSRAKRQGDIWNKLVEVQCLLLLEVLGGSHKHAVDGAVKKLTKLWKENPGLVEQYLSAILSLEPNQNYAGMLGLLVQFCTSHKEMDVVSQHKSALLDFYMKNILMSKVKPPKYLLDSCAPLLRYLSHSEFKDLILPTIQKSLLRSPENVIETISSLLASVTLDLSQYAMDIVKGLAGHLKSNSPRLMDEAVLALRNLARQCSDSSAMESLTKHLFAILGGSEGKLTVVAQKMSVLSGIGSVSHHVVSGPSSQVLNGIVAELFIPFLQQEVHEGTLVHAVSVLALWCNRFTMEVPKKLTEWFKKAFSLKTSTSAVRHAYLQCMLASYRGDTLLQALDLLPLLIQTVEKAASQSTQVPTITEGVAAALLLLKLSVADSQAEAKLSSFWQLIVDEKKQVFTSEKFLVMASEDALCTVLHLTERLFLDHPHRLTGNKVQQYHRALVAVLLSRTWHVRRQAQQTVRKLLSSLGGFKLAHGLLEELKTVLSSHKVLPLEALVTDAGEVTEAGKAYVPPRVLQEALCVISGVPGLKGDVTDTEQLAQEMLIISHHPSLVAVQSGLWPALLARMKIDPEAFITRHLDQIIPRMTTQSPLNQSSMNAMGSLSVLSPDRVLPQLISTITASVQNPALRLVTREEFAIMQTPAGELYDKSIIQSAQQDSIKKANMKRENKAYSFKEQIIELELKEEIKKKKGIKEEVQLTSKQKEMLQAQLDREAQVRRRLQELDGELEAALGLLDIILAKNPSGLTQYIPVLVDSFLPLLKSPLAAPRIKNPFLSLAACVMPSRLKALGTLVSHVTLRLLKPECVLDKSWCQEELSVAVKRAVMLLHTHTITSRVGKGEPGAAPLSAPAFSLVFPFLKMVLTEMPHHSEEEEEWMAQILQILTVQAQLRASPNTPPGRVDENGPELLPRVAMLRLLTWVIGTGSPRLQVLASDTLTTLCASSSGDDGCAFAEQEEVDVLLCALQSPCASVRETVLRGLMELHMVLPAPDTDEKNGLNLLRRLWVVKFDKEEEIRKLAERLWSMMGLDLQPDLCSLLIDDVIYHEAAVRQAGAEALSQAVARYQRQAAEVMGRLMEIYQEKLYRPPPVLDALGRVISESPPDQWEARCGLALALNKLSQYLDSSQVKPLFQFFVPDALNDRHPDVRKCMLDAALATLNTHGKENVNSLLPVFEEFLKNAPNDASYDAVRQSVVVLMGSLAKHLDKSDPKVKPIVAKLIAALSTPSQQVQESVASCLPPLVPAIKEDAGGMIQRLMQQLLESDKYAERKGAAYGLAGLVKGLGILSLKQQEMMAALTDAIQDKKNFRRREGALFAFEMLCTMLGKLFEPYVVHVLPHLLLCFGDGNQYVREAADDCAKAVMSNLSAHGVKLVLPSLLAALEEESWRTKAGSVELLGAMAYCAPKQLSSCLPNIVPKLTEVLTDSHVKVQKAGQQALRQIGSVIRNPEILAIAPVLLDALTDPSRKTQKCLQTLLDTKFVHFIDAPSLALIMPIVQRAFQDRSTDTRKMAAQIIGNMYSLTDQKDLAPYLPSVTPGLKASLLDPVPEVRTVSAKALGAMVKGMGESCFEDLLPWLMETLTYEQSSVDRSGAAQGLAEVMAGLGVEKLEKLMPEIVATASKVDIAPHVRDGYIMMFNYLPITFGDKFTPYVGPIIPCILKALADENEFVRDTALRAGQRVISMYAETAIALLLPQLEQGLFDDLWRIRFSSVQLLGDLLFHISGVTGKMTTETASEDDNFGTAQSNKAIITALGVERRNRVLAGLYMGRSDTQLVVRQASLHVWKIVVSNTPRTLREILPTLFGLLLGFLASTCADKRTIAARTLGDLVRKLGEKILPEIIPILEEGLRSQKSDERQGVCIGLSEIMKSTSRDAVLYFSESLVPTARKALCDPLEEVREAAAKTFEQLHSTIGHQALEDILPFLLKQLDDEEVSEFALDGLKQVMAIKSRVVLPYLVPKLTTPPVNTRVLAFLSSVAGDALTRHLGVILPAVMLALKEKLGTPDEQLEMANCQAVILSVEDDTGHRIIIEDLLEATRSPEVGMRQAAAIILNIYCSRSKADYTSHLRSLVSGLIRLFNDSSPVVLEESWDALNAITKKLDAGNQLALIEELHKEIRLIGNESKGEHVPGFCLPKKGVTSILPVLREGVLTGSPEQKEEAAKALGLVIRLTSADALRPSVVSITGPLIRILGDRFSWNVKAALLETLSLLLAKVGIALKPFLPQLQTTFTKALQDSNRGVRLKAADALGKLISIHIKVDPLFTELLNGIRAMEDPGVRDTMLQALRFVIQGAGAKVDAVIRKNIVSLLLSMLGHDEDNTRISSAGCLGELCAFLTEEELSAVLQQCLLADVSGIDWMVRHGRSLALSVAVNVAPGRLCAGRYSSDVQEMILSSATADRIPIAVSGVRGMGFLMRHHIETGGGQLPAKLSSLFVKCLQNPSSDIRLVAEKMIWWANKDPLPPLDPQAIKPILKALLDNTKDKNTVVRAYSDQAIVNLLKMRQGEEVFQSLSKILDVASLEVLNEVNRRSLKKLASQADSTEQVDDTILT
inactive: alvocidib 0.036 | Tubastatin A -0.181 | [1] 0.001 | defactinib 0.037 | [2] -0.023 | encorafenib 0.014 | [3] 0.147 | alisertib 0.023 | [4] 0.006 | gefitinib -0.004 | lapatinib -0.034 | pictilisib -0.027 | crizotinib -0.125 | [5] -0.002 | duvelisib 0.008 | gandotinib -0.121 | tozasertib 0.017 | doramapimod 0.019 | bafetinib -0.049 | [6] 0.053

GEMIN4 (UniProt P57678)
inactive: alvocidib 0.017 | Tubastatin A -0.196 | [1] 0.078 | defactinib -0.014 | [2] -0.072 | encorafenib 0.022 | [3] 0.013 | alisertib -0.006 | [4] -0.005 | gefitinib 0.016 | lapatinib -0.031 | pictilisib -0.012 | crizotinib -0.065 | [5] -0.013 | duvelisib 0.004 | gandotinib -0.188 | tozasertib -0.009 | doramapimod 0.032 | bafetinib -0.038 | [6] 0.039

GGA2 (UniProt Q9UJY4)
inactive: alvocidib 0.002 | Tubastatin A -0.085 | [1] 0.003 | defactinib -0.029 | [2] -0.018 | encorafenib 0.002 | [3] 0.01 | alisertib 0.038 | [4] 0.023 | gefitinib -0.025 | lapatinib -0.024 | pictilisib -0.037 | crizotinib -0.029 | [5] 0.023 | duvelisib -0.002 | gandotinib -0.131 | tozasertib 0.007 | doramapimod -0.024 | bafetinib -0.046 | [6] -0.004

EPHX2 (UniProt P34913)
inactive: alvocidib -0.018 | Tubastatin A 0.183 | [1] -0.023 | defactinib -0.002 | [2] 0.123 | encorafenib -0.02 | [3] -0.058 | alisertib -0.045 | [4] -0.007 | gefitinib -0.002 | lapatinib -0.031 | pictilisib -0.019 | crizotinib 0.061 | [5] 0.008 | duvelisib -0.031 | gandotinib 0.057 | tozasertib 0.116 | doramapimod -0.079 | bafetinib 0.131 | [6] 0.012

EIF2B3 (UniProt Q9NR50)
active: [5] 0.234
inactive: alvocidib 0.071 | Tubastatin A -0.103 | [1] -0.009 | defactinib 0.008 | [2] -0.012 | encorafenib -0.007 | [3] 0.057 | alisertib -0.016 | [4] -0.007 | gefitinib -0.041 | lapatinib -0.007 | pictilisib -0.021 | crizotinib -0.061 | duvelisib 0.016 | gandotinib -0.115 | tozasertib -0.035 | doramapimod 0.012 | bafetinib -0.024 | [6] -0.047
